Screening results as filed in PubChem BioAssay.
Sampled rows, rich in hits. Any-hit rate of the full collection: about 19%.
IL-1B inflam inh = inhibitors of inflammasome signaling (IL-1 beta secretion) | activity change, % at 57.5 µM | AID 743279 | 4.7% of 360,000 active | THP-1 LPS/ATP IL-1B secretion, AlphaLISA, 16 h; hits give low values; in the data active = activity change below about -50%; inconclusive = mostly about -30% to -49%
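Secreted IL-1B measured by AlphaLISA bead assay after 16 h compound exposure of THP-1 cells; compounds (final up to 57.5 uM) added 1 h before LPS (250 ng/mL) and ATP (1.25 mM) stimulation; lower signal means less secretion.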
DT40 TDP1 no CPT = qHTS for Inhibitors of human tyrosyl-DNA phosphodiesterase 1 (TDP1): qHTS in cells in absence of CPT; DT40 Tdp1-/- hTDP1 cells, no CPT, ATP luminescence, 48 h; Potency, µM (highest dose often 46.2 µM), for the others: at the highest dose activity change, negative = growth inhibition, most hits filed as inhibitors; 15% of 420,000 active; note: potency is the fitted concentration of half-maximal effect; nearly all actives have a fitted effect of over 55% in size
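Stably hTDP1-transfected Tdp1-null chicken DT40 cells were treated with library compounds minus camptothecin and grown for at least 48 hr at 37 °C, after which cellular ATP was quantified by luminescence.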
uPA generation = cell surface uPA generation inhibition. cell surface uPA generation assay, qHTS. Potency, µM (highest dose often 38.3 µM), for inactives: at the top dose activity change, negative = inhibition, usual class: inhibitors. 0.31% of 330,000 active. AID 540303; active = well fitted inhibition curve with a large enough effect; inconclusive = small, poorly fitted or top-dose-only effect; inactive = no such curve, though single readings can be large or run the other way; tested in mouse RAW 264.7 cells; note: potency is the fitted concentration of half-maximal effect; nearly all actives have a fitted effect of over 55% in size
HT1080 IDH1KD tx = toxicity to HT-1080 IDH1 knockdown cells (counter line). HT-1080 IDH1 knockdown viability, ATP luminescence, 48 h. Potency, µM (doses to about 46.1 µM), inactives show at the highest dose activity, negative = toxicity, most hits filed as cytotoxic. 2% of 360,000 active. AID 686971;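 note: potency is the fitted concentration of half-maximal effect; 0% = DMSO wells and -100% = cell-free medium wells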
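IDH1KD HT-1080 cells, 750/well, RPMI + 5% FBS; compound pinned after 2 h settling; 48 h, 37 °C; CellTiter-Glo luminescence; % activity normalised to DMSO and no-cell wells; curves fitted, classed by r2 and efficacy.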
DT40 TDP1 CPT = growth inhibition of DT40 Tdp1-/-;hTDP1 cells with camptothecin (screen for TDP1 inhibitors); chicken DT40 Tdp1-/-;hTDP1 cells + 20 nM CPT, ATP luminescence, 48 h; Potency, µM (titrated, usually from 46.2 µM), for the others: at the top dose activity change, negative = growth inhibition, most hits filed as inhibitors; 12% of 420,000 active; AID 686979; note: potency is the fitted concentration of half-maximal effect; nearly all actives have a fitted effect of over 55% in size
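Chicken DT40 Tdp1-/- cells complemented with human TDP1, 400 cells/well, exposed to compounds plus 20 nM camptothecin for at least 48 h at 37 C; viability read as ATP content by CellTiter-Glo luminescence.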
HT1080NT lethal = kills 2HG-producing HT-1080-NT fibrosarcoma cells; HT-1080-NT fibrosarcoma viability, CellTiter-Glo ATP luminescence, 48 h; Potency, µM (top dose mostly 46.1 µM), without a hit: at the top dose activity, negative = less viability, most hits filed as cytotoxic; 1.6% of 360,000 active;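 note: NT is the 2HG producing partner of a matched IDH1 knockdown line; potency is the fitted concentration of half-maximal effect; 0% = DMSO-treated cells and -100% = media-only wells without cells; nearly all actives have a fitted effect of over 55% in size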
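HT-1080-NT fibrosarcoma cells (2HG-overproducing), 750 cells/well in RPMI with 5% FBS, dosed after 2 h and incubated 48 h at 37C. CellTiter-Glo luminescence normalized to DMSO and no-cell wells; concentration-response curves fitted and classed.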
* marks the source's active call; other numbers are inactive results; ? = inconclusive; / = not tested or not shown; [ ] = another dose, or the depositor's remark. Unless noted, calls come from the whole dose curve; as a rule, active = well fitted curve in the direction sought with a large enough effect; inconclusive = small, poorly fitted or top-dose-only effect, or another doubt; inactive = no such curve, though single readings can be large; an effect the other way counts as inactive or inconclusive. Unless noted, % is set by controls: 0 for no effect and ±100 for the full control effect.

SMILES	IL-1B inflam inh	DT40 TDP1 no CPT	uPA generation	HT1080 IDH1KD tx	DT40 TDP1 CPT	HT1080NT lethal
O=C(c1ccoc1)N1CCCC(N2CCN(c3ccc(F)cc3)CC2)C1 (centres undefined)	0	-5%	-28%	3%	-14%	9%
C[C@@H]1Nc2ccc(Cl)cc2S(=O)(=O)N1	/	-10%	/	/	1%	/
COc1ccccc1NS(=O)(=O)c1cc(NC(=O)Nc2cccc(C)c2)ccc1N1CCCCC1	12	9.2µM*	4%	1%	15µM*	-3%
COc1cc(/C=C2\SC(=S)N(CCC(=O)Nc3cccc(O)c3)C2=O)cc(OC)c1OC	-98*	16µM*	1%	?	?	?
CCCCCc1ccc2cc(C#N)ccc2n1	0	-2%	/	6%	-23%	21%
O=C(CN1CCCC1)Nc1ccc2c(c1)CCC2	2	-1%	-5%	-5%	0%	-2%
Cn1c(=O)n(CCc2ccccc2)c(=O)c2c1nc1n2CCN1c1ccc(Cl)cc1	/	-13%	/	/	-7%	/
CCn1c(SCC(=O)c2[nH]c(C)c(C(C)=O)c2C)nnc1-c1ccncc1	20	?	5%	3%[9.24 µM]	-26%	1%
O=C(Nc1ccccc1)N1CCN(c2ccc(C(F)(F)F)cn2)CC1	?	23µM*	1%	-6%	7.3µM*	16%
COc1ccc(/C=C/C(=O)OCC(=O)NCCC2=CCCCC2)cc1OC	10	16µM*	-5%	-5%	?	-15%
Cc1ccc(N2C(=O)C(CN3CCCC3)C2c2ccccc2)cc1 (centres undefined)	?	23µM*	10%	-22%	21µM*	-19%
CC(=O)NCC(c1cccs1)S(=O)(=O)c1ccc(F)cc1 (centres undefined)	0	-1%	-2%	4%	2%	11%
CCOC(=O)C1(Cc2ccccc2)CCN(Cc2cc(OC)c3c(c2)OCO3)CC1	-83*	?	-5%	-18%	?	-16%
Cc1nc2ccc(S(=O)(=O)Nc3ccc(-c4nc5cccnc5s4)cc3)cc2s1	19	-23%	13%	1%	-1%	17%
CC(C)(C)c1ccc(C(=O)NCC(=O)N/N=C/c2ccccc2OCC(=O)O)cc1	-12	3%	0%	3%	4%	0%
Cc1noc(C)c1S(=O)(=O)N(C)CC(=O)Nc1ccc(F)cc1	15	-5%	6%	-6%	-9%	5%
O=C(Nc1ccccn1)c1ccc(Cl)s1	0	15%	-17%	11%	5%	0%
COc1ccccc1N=Nc1ccc(O)c2ncccc12	20	2.9µM*	?	?	2.9µM*	?
Cc1nc2sc3c(NCc4ccco4)ncnc3c2c2c1COC(C)(C)C2	?	23µM*	-2%	?	?	-13%
CCN(CC)C(=O)CSc1nnc(-c2ccccc2)n1-c1ccccc1	-1	?	1%	0%	?	5%
CCOc1ccccc1CN1CCC(CO)(CCOc2ccccc2)CC1	-73*	-2%	5%	-25%	5%	-15%
COC(C(=O)Nc1ccnn1C1CCN(Cc2ccc(Cl)s2)CC1)c1ccccc1 (centres undefined)	-12	?	4%	-3%	?	-7%
Cc1ccccc1CN1CCN(S(=O)(=O)c2ccc(Cl)s2)CC1	-8	?	7%	-17%	23µM*	-13%
O=C1CCC/C=C\C[C@@H](CC(=O)N(CCO)Cc2ccccc2)C(=O)N[C@H](Cc2c[nH]c3ccccc23)CO1	-18	16µM*	1%	1%	?	0%
O=C(c1ccc2c(c1)N(Cc1ccccc1)CCS2)N1CCCCC1	9	-29%	-4%	-9%	-30%	-2%
SMILES	IL-1B inflam inh	DT40 TDP1 no CPT	uPA generation	HT1080 IDH1KD tx	DT40 TDP1 CPT	HT1080NT lethal
COc1ccc(CN2CCOc3ccc(CN4CCC(Oc5cccnc5)CC4)cc3C2)c(F)c1	/	21µM*	/	/	?	/
CCOc1ccccc1CNCc1c(C(=O)O)n(Cc2ccccc2)c2cc(OC)ccc12	/	13µM*	/	/	?	/
COc1ccc(S(=O)(=O)N2CCCOC2CNC(=O)C(=O)NCc2cccnc2)cc1 (centres undefined)	5	-4%	3%	6%	7%	6%
COc1cc(C(C)=O)ccc1OCC(O)CN1CCN(c2ccccn2)CC1 (centres undefined)	-56*	-3%	3%	10%	?	0%
CCOC(=O)c1cc(CC)sc1NC(=O)C1CC(=O)NN1Cc1ccccc1 (centres undefined)	-60*	16µM*	13%	21µM*	?	?
Nc1ccc(C(=O)N/N=C\c2cc(N=Nc3cccc4ccccc34)ccc2O)cc1	27	4.6µM*	-13%	12µM*	5.2µM*	?
Cn1c(=O)c2c(nc(NCc3ccc4c(c3)OCO4)n2Cc2ccc(F)cc2)n(C)c1=O	-18	6.5µM*	-12%	?	9.2µM*	?
COc1ccc(/C=C/C(=O)N2CCN(c3ccccn3)CC2)c2ccccc12	-7	26µM*	6%	-2%	?	-28%
CCCS(=O)(=O)NC(=O)C1(C)CCN(C(=O)Cc2cccc3ccccc23)C1 (centres undefined)	8	-8%	/	8%	-4%	?
O=[N+]([O-])c1ccc(NCc2ccccc2N2CCC(CO)CC2)nc1	-6	?	-7%	-6%	?	9%
CCOc1cc(C(=O)N2CCC(CC3CC(c4ccc(Cl)cc4)=NO3)(C(=O)NCC3CCCCC3)CC2)cc(OCC)c1OCC (centres undefined)	?	18µM*	4%	1%	23µM*	-1%
Cc1csc2nc(COC(=O)c3ccccc3NC(=O)c3cccc(Br)c3)cc(=O)n12	/	8.2µM*	/	/	18µM*	/
C=CCOc1ccc(/C=N\NC(N)=S)cc1	-5	?	?	7%	?	-5%
CCC1CCCCN1C(=O)Cn1c(=O)n(-c2ccc(Cl)c(Cl)c2)c(=O)c2c(C)c(C(=O)N(C)C)sc21 (centres undefined)	/	-16%	/	/	-2%	/
Cc1cc(C)cc(NC(=S)N2CCC(c3nc4ccccc4s3)CC2)c1	-1	-26%	8%	?	?	?
Cc1cccc(S(=O)(=O)N2CCN(c3nc(-c4cccs4)nc4ccccc34)CC2)c1	/	-13%	/	-2%	-10%	1%
